Rows were chosen to be rich in hits. Some 10% of all compounds tested hit in one or more screens of this group.
G9a inh: G9a (human) methyltransferase inhibition. Q96KQ7. G9a H3K9 monomethylation, AlphaScreen, 2 h. Potency, µM (titrated, usually from 102 µM), without a hit: at the top dose activity, negative = inhibition, most hits filed as inhibitors. hit rate 8.8% among 350,000; also: potency is read from the fitted curve at half-maximal effect; % is scaled to controls: 0 for no effect and ±100 for the full control effect; nearly all actives have a fitted effect of over 75% in size
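Step 1: enzyme (final 20 nM) with compound, 15 min RT. Step 2: substrate peptide 500 nM and SAM 20 uM, 2 h RT. Step 3: anti-H3K9me1 antibody and AlphaScreen beads, 10 min, then plate read.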
Six1-Eya2 blk: blocks human Six1 binding to Eya2; Q15475+O00167; AlphaScreen GST-Six1/His-Eya2 binding, biochemical; hits give low values; activity change, % (test concentration not listed); hit rate 0.56% among 360,000; in the data active = activity change below about -65%; inconclusive = mostly about -30% to -63%; also: % is scaled to controls: 0 for no effect and ±100 for the full control effect
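Six1/Eya2 binding was read as AlphaScreen signal after compounds were pinned into GST-Six1 plus His-tagged Eya2 (5X stock 250/500 nM) in pH 8.0 Tris/NaCl/TCEP buffer, beads added, then incubated 1 h, 37 C, dark.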
BAZ2B inh: blocks human BAZ2B | Q9UIF8 | AlphaScreen BAZ2B-H3K14Ac peptide displacement | Potency, µM (series often up to 114 µM), inactives show at the top dose activity change, negative = inhibition, usual class: inhibitors | hit rate 4.4% among 360,000 | AID 504333; also: potency is read from the fitted curve at half-maximal effect; % is scaled to controls: 0 for no effect and ±100 for the full control effect; nearly all actives have a fitted effect of over 60% in size
Target sequence (Q9UIF8 whole entry, looked up): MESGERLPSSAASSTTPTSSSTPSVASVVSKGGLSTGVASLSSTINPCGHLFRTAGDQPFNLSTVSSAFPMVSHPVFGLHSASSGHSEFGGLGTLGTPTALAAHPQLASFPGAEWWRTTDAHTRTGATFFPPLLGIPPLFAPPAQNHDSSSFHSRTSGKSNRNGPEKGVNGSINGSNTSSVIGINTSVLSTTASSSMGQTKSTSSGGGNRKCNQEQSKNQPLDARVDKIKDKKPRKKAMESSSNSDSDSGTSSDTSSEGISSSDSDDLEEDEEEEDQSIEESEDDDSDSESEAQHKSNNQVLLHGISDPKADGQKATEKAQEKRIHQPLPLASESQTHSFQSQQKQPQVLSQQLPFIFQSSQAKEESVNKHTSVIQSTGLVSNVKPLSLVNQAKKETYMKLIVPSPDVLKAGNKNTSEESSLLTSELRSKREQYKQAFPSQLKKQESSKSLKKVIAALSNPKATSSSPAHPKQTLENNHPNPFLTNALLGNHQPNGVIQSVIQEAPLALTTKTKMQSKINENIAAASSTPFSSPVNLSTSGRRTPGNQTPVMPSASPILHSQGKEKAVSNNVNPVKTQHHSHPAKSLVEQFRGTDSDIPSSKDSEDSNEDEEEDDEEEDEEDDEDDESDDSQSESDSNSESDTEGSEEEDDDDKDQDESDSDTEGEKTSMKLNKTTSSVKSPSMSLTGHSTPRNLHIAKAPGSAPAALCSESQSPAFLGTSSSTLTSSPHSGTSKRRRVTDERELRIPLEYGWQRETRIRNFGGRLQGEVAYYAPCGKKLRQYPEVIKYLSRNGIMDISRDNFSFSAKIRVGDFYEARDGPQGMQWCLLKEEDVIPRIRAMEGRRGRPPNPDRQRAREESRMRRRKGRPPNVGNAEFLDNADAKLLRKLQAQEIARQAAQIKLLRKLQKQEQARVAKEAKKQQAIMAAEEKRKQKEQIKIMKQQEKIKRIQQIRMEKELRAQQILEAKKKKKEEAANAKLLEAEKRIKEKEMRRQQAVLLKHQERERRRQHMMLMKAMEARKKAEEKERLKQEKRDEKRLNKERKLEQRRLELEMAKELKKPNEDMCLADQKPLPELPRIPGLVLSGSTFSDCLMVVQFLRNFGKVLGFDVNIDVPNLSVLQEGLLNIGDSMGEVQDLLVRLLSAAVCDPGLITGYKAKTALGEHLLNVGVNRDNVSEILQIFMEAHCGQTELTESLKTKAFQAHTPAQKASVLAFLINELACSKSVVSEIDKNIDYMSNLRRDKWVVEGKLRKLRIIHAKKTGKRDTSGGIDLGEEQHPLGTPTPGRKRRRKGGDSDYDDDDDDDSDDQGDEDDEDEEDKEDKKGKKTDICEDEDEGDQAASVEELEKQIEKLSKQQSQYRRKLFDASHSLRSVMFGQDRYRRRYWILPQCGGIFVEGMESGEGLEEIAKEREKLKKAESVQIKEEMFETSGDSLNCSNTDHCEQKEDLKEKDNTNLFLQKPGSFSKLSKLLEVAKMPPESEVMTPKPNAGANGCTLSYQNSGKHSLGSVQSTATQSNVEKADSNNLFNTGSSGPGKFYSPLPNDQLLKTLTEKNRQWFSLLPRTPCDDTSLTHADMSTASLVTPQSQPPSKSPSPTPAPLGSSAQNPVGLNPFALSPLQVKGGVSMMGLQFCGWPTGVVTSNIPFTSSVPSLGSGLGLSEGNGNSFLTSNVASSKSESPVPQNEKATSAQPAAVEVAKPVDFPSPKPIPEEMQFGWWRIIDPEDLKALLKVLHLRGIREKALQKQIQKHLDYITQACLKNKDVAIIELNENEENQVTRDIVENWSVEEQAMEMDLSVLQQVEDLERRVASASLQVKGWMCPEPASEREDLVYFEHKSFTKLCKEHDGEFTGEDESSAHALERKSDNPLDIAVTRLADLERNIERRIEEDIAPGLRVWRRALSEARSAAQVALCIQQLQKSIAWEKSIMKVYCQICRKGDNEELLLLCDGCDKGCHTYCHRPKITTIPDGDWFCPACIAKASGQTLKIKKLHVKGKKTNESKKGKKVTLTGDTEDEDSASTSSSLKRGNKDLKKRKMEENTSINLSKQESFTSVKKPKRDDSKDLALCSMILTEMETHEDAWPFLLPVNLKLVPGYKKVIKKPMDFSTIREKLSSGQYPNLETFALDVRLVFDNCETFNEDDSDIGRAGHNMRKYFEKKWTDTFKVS
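Inhibition is scored as reduced AlphaScreen emission. The BAZ2B/b-H3(5-23)K14Ac complex (50 nM each) in PBS pH 7.4, 0.01% Tween-20 meets compound (up to 110 uM) for 30 min at RT before bead addition.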
JMJD2A Tudor: JMJD2A Tudor domain (human) inhibition | hit rate 4.4% among 390,000 | AlphaScreen JMJD2A-Tudor / H3K4me3 peptide binding | O75164 | Potency, µM (series often up to 114 µM), for the others: at the highest dose activity change, negative = inhibition, actives largely listed as inhibitors; also: potency is read from the fitted curve at half-maximal effect; % is scaled to controls: 0 for no effect and ±100 for the full control effect; nearly all actives have a fitted effect of over 50% in size
CtBP-E1A inh: inhibitors of CtBP/E1A interaction. activity change, % (test concentration not listed). hit rate 0.49% among 340,000. AlphaScreen GST-E1A/His-CtBP binding, 1536-well; hits give low values; in the data active = activity change below about -65%; inconclusive = mostly about -30% to -63%; also: % is scaled to controls: 0 for no effect and ±100 for the full control effect
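Protein mix (5X: 125 nM each GST-E1A, His-CtBP) was incubated with pinned compound 2 h at 37 deg C in dark, in 50 mM Tris pH 8.0 buffer with 300 mM NaCl. Glutathione donor and nickel acceptor beads followed; AlphaScreen signal read after 1 h.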
HP1b chromo inh: blocks HP1-beta chromodomain binding to methylated histone tails | AID 540317 | Potency, µM (doses to about 114 µM), for the others: at the top dose activity change, negative = inhibition, usual class: inhibitors | AlphaScreen HP1-beta / biotin-H3K9me3 peptide binding | P83916 | hit rate 0.56% among 390,000; also: potency is read from the fitted curve at half-maximal effect; nearly all actives have a fitted effect of over 70% in size
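HP1-beta protein (50 nM final) preincubated 30 min at room temperature with biotinylated H3(1-18)K9me3 peptide (50 nM) in PBS pH 7.4, 0.01% Tween-20, then compound added for 30 min. AlphaScreen streptavidin donor/nickel chelate acceptor beads (10 ug/mL final), 30 min dark, luminescence read.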
Numbers without * were called inactive; ? = inconclusive; / = not tested or not shown; [ ] = dose if it differs, or a comment. Unless noted, calls follow the shape of the dose curve; as a rule, active = well fitted inhibition curve with a large enough effect; inconclusive = small, poorly fitted or top-dose-only effect; inactive = no such curve, though single readings can be large or run the other way.

SMILES	G9a inh	Six1-Eya2 blk	BAZ2B inh	JMJD2A Tudor	CtBP-E1A inh	HP1b chromo inh
COc1ccc(Nc2c(-c3ccc(C)o3)nc3ccccn23)cc1	/	/	/	?	/	-18%
CC1=C(C(=O)Nc2cccc(C(F)(F)F)c2)C2(CCN(C(C)C)CC2)OC1=O	1%[59 µM]	/	5%	-6%	/	30%
CCOc1cc(N2CCOCC2)c(OCC)cc1NC(=O)Cc1ccc(OC)c(OC)c1	50µM*	-12	?	?	-19	-10%
O=C(Nc1ccc(Nc2ccccc2)cc1)C1CC1	25µM*	-8	?	?	-6	7%
O=C(CN(c1cccc(Br)c1)S(=O)(=O)c1ccccc1)N1CCc2ccccc2C1	19%[59 µM]	/	-1%	-1%	/	17%
CC(=O)c1cccc(Nc2nc(-c3ccccc3)nc3ccccc23)c1	50µM*	-8	-1%	-22%	-5	2%
CCc1ccccc1NC(=O)Cn1nnc(-c2nc(-c3ccc(C)cc3)no2)c1N	-10%[59 µM]	/	-8%	0%	/	23%
COc1ccc(NC(=O)c2oc3c(c2C)-c2nn(Cc4ccccc4Cl)cc2CC3)cc1OC	-3%[59 µM]	/	0%	-10%	/	28%
Cc1ccc(-c2csc3nc4c5ccccc5c(NCCCN5CCOCC5)nn4c(=O)c23)cc1	/	/	-5%	/	/	/
C(=N\Nc1nncc2ccccc12)/c1ccccn1	-6%	-75*	25µM*	79µM*	-95*	11%
COc1cc2c(cc1NS(=O)(=O)c1cccc(C#N)c1)n(C)c(=O)n2C	10µM*	/	79µM*	-31%	/	-13%
O=C(c1ccco1)N1CCN(c2ncnc3c2[nH]c2ccccc23)CC1	-34%[59 µM]	/	8%	/	/	/
CCC(C(=O)Nc1ccc(C)c(C)c1)n1c(=O)c(C(F)(F)F)nc2ccccc21 (stereo not drawn)	2%[59 µM]	/	4%	-6%	/	10%
N#C/C(=C\c1coc2ccccc2c1=O)C(N)=S	1.8µM*	-7	?	-32%	-13	?
O=C(c1ccc(OC2CCN(Cc3ccccc3C(F)(F)F)CC2)cc1)N1CCCCC1	?	-8	-14%	-18%	-5	8%
Fc1ccc(Nc2nc3ccccc3c3nncn23)c(Cl)c1	5%[59 µM]	/	-13%	3%	/	25%
CCN(CC)C(=O)Cn1c(=O)n(Cc2ccc(C(=O)NCCCOC)cc2)c(=O)c2ccccc21	2%[59 µM]	/	?	-8%	/	23%
CCOC(=O)C1=C(C)OC(N)=C(C#N)C1c1ccsc1 (stereo not drawn)	10µM*	2	-38%	-7%	0	41%
Cc1c(C)n(C)c2ccc(C(=O)NCCCN3CCN(C)CC3)cc12	?	-6	-23%[57.1 µM]	?	-2	6%
CCOc1cc(C(=O)NC(=S)Nn2cnnc2)cc(OCC)c1OCC	25µM*	3	-30%	?	9	-7%
CC1(C)Cc2c(c(N3CCOCC3)nc3sc4c(NCc5ccco5)nnnc4c23)CS1	18µM*	-21	-32%	-8%	-13	10%
CCOc1ccc(-c2c(C)nn3c(C)c(C(=O)Nc4cccc(Cl)c4C)cnc23)cc1OCC	-2%[59 µM]	/	-14%	-18%	/	17%
CCOc1ccc(-c2ccc(CO)o2)cc1N	-32%[59 µM]	/	-35%	-35%	/	7%
CCc1cccc(NC(=O)CSc2nnc(-c3cc4occc4n3C)n2-c2ccccc2C)c1	?	/	?	?	/	-2%
C=CCC1NS(=O)(=O)OCC1NC(=O)OCC(Cl)(Cl)Cl (stereo not drawn)	19%	4	0%	-21%	6	36%
SMILES	G9a inh	Six1-Eya2 blk	BAZ2B inh	JMJD2A Tudor	CtBP-E1A inh	HP1b chromo inh
CCN(CCCNC(=O)Cn1ncc2c([nH]c3ccc(C)cc32)c1=O)c1cccc(C)c1	5%[59 µM]	10	-1%	-14%	-12	32%
Cc1ccccc1C(=O)c1cccn1CC(=O)NCC1CCCO1 (stereo not drawn)	45µM*	-4	8%	-16%	4	24%
CCN(CC)CCN(C(=O)c1ccc2c(c1)OCCO2)c1nc2cc3c(cc2s1)OCO3	-18%	?	-33%	?	-7	-22%
CCCN(c1ccc(C(C)C)cc1)S(=O)(=O)c1ccc2c(c1)CCN2C(=O)CC	-8%[59 µM]	/	-6%	-1%	/	15%
COc1cc2c(cc1OC)-c1cc(=Nc3c(C)cc(C)cc3C)n(C)c(=O)n1CC2	21µM*	/	/	?	/	-25%[57 µM]
CCc1ccc(/C=C2\SC(=S)N(CCCC(=O)Nc3ccccc3C(=O)O)C2=O)cc1	32µM*	-12	?	?	10	2%
CS(=O)(=O)Nc1cccc(-c2cnc3ccccc3n2)c1	45µM*	-6	1%	-14%	-12	16%
Cc1cccc(NC(=O)CSc2nc(=O)n3ccccc3n2)c1C	9%	0	9%	-11%	-4	4%
O=C1c2ccccc2C(=O)N1c1cc(=O)c2ccccc2[nH]1	/	/	/	-26%	/	/
NC(=O)C1CCN(C2CC(=O)N(Cc3ccc(N4CCCC4=O)cc3)C2=O)CC1 (stereo not drawn)	45µM*	-4	-9%	?	1	27%
CCCCCOc1ccc(Cn2c(=O)oc3ccc(C)cc32)cc1OC	114%[59 µM]	/	96%	84%	/	109%
C#CCOCCOCCOCCNc1nc(N2CCN(C(=O)[C@H](CCCN=C(N)N)n3cc(C(N)[C@@H](C)CC)nn3)CC2)nc(N2CCN(C(=O)[C@H](CCC(=O)O)n3cc([C@@H](N)CO)nn3)CC2)n1 (stereo partly drawn)	/	-7	/	25µM*	-19	3%
C=CCC(NC(C)c1ccccc1)c1ccco1 (stereo not drawn)	/	1	50µM*	2.5µM*	-4	?
Cc1nc2nc(C)c(NS(=O)(=O)c3ccc(CC(C)C)cc3)c(=O)n2[nH]1	40µM*	4	12%	1%	-13	-4%
CCc1cc(=O)oc2cc(C)c(CN3CCCC(C)C3)c(O)c12 (stereo not drawn)	?	-24	22µM*	35µM*	2	-31%
COc1cc(/C=C2/C(=O)N(c3ccc(Br)cc3)N=C2C)cc(OC)c1OC	50µM*	-3	40µM*	35µM*	-2	-35%
COc1ccc(-n2c(SCC(=O)O)nc3sc4c(c3c2=O)CCCC4)cc1	?	6	-20%	-15%	0	23%
O=C(NNS(=O)(=O)c1ccc(F)cc1)c1cccc(O)c1	/	-5	8%	25µM*	-6	12%
CN1CCN(C(=O)c2c(O)c3cccc4c3n(c2=O)CCC4)CC1	14µM*	0	/	0%	4	39%
Cc1ccccc1Oc1nc2ccccn2c(=O)c1/C=C(\C#N)c1nc2ccccc2[nH]1	2%[59 µM]	/	4%	1%	/	41%
Cn1c(=O)c2c(nc(N3CCCC3)n2C)n(C)c1=O	-7%	-4	-1%	-11%	-2	14%
